Reference: PubChem BioAssay (EPA / NIEHS)
Active and inactive are the calls of the source. Rule for the calls: active = hit-call score of the fitted dose curve at least 0.9, where 1 is the maximum; inactive = score below 0.9.

Each molecule was assayed against Myc proto-oncogene protein (Homo sapiens) (UniProt P01106) (assay: ATG_Myc_CIS: Attagene CIS-FACTORIAL HepG2 Assay for human Myelocytomatosis (Myc) Proto-Oncogene Transcription Factor (AID 2282990)). Conditions: HepG2, Attagene cis-reporter transcription factor activity; actives raise or lower the signal.
Chain of Myc proto-oncogene protein (Homo sapiens) (P01106 whole entry, looked up): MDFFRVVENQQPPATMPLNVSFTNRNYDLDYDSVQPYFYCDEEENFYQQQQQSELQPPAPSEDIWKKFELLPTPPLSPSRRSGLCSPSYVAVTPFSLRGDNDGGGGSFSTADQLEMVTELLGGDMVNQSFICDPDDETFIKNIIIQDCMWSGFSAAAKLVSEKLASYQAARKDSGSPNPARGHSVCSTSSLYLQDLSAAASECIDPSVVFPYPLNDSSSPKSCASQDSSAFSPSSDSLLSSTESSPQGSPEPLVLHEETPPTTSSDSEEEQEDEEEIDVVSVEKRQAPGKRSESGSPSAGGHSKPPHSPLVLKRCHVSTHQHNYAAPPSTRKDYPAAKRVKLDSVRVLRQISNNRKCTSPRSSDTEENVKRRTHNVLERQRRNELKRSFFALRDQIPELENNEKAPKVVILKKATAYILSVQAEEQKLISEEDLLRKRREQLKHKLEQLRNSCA
In short: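 HepG2 cells transiently transfected with multiple cis-promoter-driven reporter transcription units, so endogenous TF activity is read. After 24 h compound exposure, reporter mRNA was quantified by RT-PCR, 6-FAM labelling, HpaI digestion and capillary electrophoresis; bidirectional fit versus DMSO.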

SMILES	outcome	AC50
COc1cc(S(=O)(=O)O)c(C)cc1N=Nc1c(O)ccc2cc(S(=O)(=O)O)ccc12	inactive	–
COCCOC[C@H](CC1(C(=O)NC2CCC(C(=O)O)CC2)CCCC1)C(=O)Oc1ccc2c(c1)CCC2 (stereo not given in full)	inactive	–
CN1CCCC1=O	inactive	–
COc1ccc(S(=O)(=O)N2C(=O)[C@@](c3ccccc3OC)(N3C[C@H](O)C[C@H]3C(=O)N(C)C)c3cc(Cl)ccc32)c(OC)c1	inactive	–
CCOC(=O)CCC(=O)OCC	inactive	–
COc1ccc2c(c1)c(CC(=O)O)c(C)n2C(=O)c1ccc(Cl)cc1	inactive	–
NS(=O)(=O)c1cc2c(cc1Cl)NCNS2(=O)=O	inactive	–
CCCCCCCCCCCCCO	inactive	–
COc1cccc2c1C(=O)c1c(O)c3c(c(O)c1C2=O)C[C@@](O)(C(=O)CO)C[C@@H]3O[C@H]1C[C@H](N)[C@H](O)[C@H](C)O1	–	2.48 µM (active)
CC=Cc1ccc(O)c(OC)c1	inactive	–
Cc1ccc(Cl)cc1	inactive	–
CCCc1cc(=O)[nH]c(=S)[nH]1	inactive	–
Cc1ccc(N(C)C)cc1	inactive	–
CCOc1ccc2c(c1)C(C)=CC(C)(C)N2	inactive	–
CC1=C(/C=C/C(C)=C/C=C/C(C)=C/CO)C(C)(C)CCC1	–	139 µM (active)
NCCO	inactive	–
COc1cc(/C=C/C(=O)CC(=O)/C=C/c2ccc(O)c(OC)c2)ccc1O	inactive	–
CNC(=O)[C@H]1O[C@@H](n2cnc3c(NCc4cc(Cl)ccc4OCc4cc(C)no4)ncnc32)[C@H](O)[C@@H]1N	inactive	–
O=c1[nH]cc(F)c(=O)[nH]1	inactive	–
O=C(O)Cc1ccccc1Nc1c(Cl)cccc1Cl	inactive	–
CCCCc1ccc2c(n1)[C@@H](c1ccc(OC)cc1C[C@H](C)C(=O)O)[C@H](C(=O)O)[C@H]2c1ccc2c(c1)OCO2	inactive	–
CC(=O)OCCOCCOCCOC(C)=O	inactive	–
Cc1c(C(=O)O)c(O)cc2c1C(=O)c1c(O)c([C@@H]3O[C@H](CO)[C@@H](O)[C@H](O)[C@H]3O)c(O)c(O)c1C2=O	inactive	–
CC(=O)OC/C=C(\C)CCC=C(C)C	inactive	–
CCCCCCCCCCCCCCCC	inactive	–
Cc1ccccc1Cl	inactive	–
C=CCc1ccc(O)c(OC)c1	inactive	–
Cc1cc(NC(=O)C(=O)O)cc(C)c1Oc1ccc(O)c2c1CCC2	inactive	–
CC(=O)C(C)=CC1C(C)=CCCC1(C)C (stereo not given)	inactive	–
FC(F)(F)C(F)(F)C(F)(F)C(F)(F)C(F)(F)C(F)(F)CCI	inactive	–
